In PubChem BioAssay:
A number with no mark means an inactive call. For part of these data: Entries with a potency or affinity are not part of this list. Activity calls are given as the source filed them. Unless noted, the rule behind the calls is not given here.

Assays:
[1] = antimalarial activity against Dd2 strain (AID 2302;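 active = growth inhibition above 50% at the single 2 µM test dose, taken to imply half-maximal potency below 2 µM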;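 note: 0% = DMSO untreated growth and 100% = chloroquine plus artemisinin killed control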); details: P. falciparum Dd2 in RBCs, LDH growth readout, 72 h; at 2 µM; active compounds read high
[2] = HepG2 cytotoxicity, primary screen, cytotoxicity control for P. falciparum antimalarial project, cell-based, ATP luminescence (AID 2303;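 active = inhibition above 50%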;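 note: 0% = DMSO wells and 100% = digitonin-killed cells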); details: HepG2 viability, 24-48 h, at 10 µM, active compounds read high
[3] = molecular target: L-lactate dehydrogenase (Plasmodium falciparum (isolate CDC / Honduras)) (UniProt Q27743); test: PfLDH activity inhibition – cell lysate, 3D7 strain, counter-screen for P. falciparum growth inhibition project (AID 2304);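 note: 0% = vehicle and 100% = reference inhibitor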; details: P. falciparum 3D7 crude extract, LDH APAD/NBT absorbance; at 2 µM; active compounds read high
Chain of L-lactate dehydrogenase (Plasmodium falciparum (isolate CDC / Honduras)) (Q27743 whole entry, looked up): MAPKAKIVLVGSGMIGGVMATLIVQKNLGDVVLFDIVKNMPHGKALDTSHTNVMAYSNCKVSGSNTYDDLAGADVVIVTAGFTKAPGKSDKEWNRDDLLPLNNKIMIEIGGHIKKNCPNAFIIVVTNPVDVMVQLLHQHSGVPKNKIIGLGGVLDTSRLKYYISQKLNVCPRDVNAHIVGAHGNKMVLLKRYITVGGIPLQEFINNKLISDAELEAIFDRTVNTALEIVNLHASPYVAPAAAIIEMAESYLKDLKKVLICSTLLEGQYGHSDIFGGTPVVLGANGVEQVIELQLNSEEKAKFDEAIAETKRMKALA

[4] = inhibition of 3D7 malaria parasite growth – strain 3D7 (AID 2306);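 note: 0% = DMSO wells and 100% = chloroquine plus artemisinin control wells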; details: P. falciparum 3D7 erythrocytic growth, LDH absorbance, 72 h; at 2 µM; active compounds read high
[5] = molecular target: Calcium-dependent protein kinase 1 (Plasmodium falciparum (isolate 3D7)) (UniProt P62344); test: PfCDPK1 kinase inhibitors, biochemical, TCAMS library (AID 1159585; cut-off not given, nearly all actives have IC50 up to about 0.98 µM;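 note: inhibitors leave more ATP so luminescence rises with inhibition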); details: recombinant PfCDPK1, Kinase-Glo ATP depletion luminescence
Chain of Calcium-dependent protein kinase 1 (Plasmodium falciparum (isolate 3D7)) (P62344 whole entry, looked up): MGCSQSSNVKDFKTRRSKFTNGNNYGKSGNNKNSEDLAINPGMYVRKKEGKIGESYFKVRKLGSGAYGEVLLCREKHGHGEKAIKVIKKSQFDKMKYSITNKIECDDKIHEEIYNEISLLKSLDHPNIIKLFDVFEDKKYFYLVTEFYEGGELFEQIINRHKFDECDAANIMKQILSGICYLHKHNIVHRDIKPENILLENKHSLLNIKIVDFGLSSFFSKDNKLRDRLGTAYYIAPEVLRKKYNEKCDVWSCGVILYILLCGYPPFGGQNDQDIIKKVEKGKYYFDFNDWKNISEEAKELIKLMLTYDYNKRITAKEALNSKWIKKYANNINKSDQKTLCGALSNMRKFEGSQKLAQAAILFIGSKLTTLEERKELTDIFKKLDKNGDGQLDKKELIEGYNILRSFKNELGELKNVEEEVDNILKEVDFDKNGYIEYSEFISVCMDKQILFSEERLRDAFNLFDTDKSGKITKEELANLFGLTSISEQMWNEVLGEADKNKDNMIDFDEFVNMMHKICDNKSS

[6] = molecular target: Plasmodium falciparum protein kinase 6 (PK6, PF3D7_1337100) (UniProt Q8IDW1); test: PfPK6 kinase inhibitors, biochemical, TCAMS library (AID 1159586); details: recombinant PfPK6, Kinase-Glo ATP depletion luminescence
Chain of Plasmodium falciparum protein kinase 6 (PK6, PF3D7_1337100) (Q8IDW1 1-305): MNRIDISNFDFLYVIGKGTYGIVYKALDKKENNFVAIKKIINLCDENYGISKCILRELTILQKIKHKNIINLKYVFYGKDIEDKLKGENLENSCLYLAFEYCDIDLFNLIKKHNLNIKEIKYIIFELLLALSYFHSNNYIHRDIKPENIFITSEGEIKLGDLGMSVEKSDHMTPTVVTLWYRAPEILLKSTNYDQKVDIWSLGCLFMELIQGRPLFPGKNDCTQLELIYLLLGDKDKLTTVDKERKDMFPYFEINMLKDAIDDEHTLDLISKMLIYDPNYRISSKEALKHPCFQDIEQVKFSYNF

[7] = molecular target: Protein kinase 7 (PK7), Plasmodium falciparum 3D7 (PF3D7_0213400) (UniProt Q7YTF7); test: inhibition of Plasmodium PK7 catalytic activity – biochemical, TCAMS antimalarial set, Kinase-Glo luminescence (AID 1159587); details: recombinant PfPK7, Kinase-Glo ATP depletion luminescence
Chain of Protein kinase 7 (PK7), Plasmodium falciparum 3D7 (PF3D7_0213400) (Q7YTF7 1-343): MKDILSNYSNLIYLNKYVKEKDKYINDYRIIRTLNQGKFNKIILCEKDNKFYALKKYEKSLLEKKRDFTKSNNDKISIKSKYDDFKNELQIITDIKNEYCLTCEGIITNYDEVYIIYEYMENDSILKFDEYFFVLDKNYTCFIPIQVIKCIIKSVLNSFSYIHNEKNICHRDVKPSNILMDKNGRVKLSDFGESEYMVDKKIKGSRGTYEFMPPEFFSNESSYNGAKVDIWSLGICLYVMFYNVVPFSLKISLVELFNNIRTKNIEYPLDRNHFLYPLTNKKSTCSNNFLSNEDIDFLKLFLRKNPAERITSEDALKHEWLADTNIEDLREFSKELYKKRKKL

[8] = molecular target: Calcium-dependent protein kinase 4 (Plasmodium falciparum (isolate 3D7)) (UniProt Q8IBS5); test: PfCDPK4 kinase inhibitors, biochemical, TCAMS library (AID 1159588; cut-off not given, nearly all actives have IC50 up to about 0.91 µM); details: recombinant PfCDPK4, Kinase-Glo ATP depletion luminescence
Chain of Calcium-dependent protein kinase 4 (Plasmodium falciparum (isolate 3D7)) (Q8IBS5 whole entry, looked up): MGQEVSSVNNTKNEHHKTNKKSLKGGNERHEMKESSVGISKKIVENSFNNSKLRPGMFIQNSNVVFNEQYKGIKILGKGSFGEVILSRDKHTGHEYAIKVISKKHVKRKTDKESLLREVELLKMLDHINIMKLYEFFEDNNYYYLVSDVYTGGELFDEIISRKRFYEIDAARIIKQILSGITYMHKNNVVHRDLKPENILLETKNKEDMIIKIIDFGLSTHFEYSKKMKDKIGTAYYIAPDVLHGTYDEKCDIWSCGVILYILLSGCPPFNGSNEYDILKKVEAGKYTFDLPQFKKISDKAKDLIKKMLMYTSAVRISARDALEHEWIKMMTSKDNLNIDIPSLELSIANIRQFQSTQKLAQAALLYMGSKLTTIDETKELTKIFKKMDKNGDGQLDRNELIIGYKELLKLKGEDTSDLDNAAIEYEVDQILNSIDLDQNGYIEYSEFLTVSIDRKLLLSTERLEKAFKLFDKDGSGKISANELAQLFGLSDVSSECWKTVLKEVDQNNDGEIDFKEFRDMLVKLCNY

SMILES	growth inhibition [1]	inhibition [2]	inhibition [3] [%]	growth inhibition [4]	outcome [5]	outcome [6]	outcome [7]	outcome [8]
Cc1cc(N[C@@H](Cc2ccccc2)C(=O)Nc2ccccc2)nc(NCCc2cccs2)n1	72% (active)	-1%	-1	100% (active)	inactive	inactive	inactive	inactive
COc1ccc2nccc([C@@H](O)CN3CCC(NCc4cc5ccc(C#N)cc5[nH]4)CC3)c2c1	39%	31%	0	100% (active)	inactive	inactive	inactive	inactive
Clc1ccc(NC(=NCCCCCCCN=C(Nc2ccc(Cl)cc2)Nc2ccc(Cl)cc2)Nc2ccc(Cl)cc2)cc1	99% (active)	100% (active)	0	101% (active)	inactive	inactive	inactive	inactive
O=C(Nc1n[nH]c2nc(-c3ccco3)c(Br)cc12)c1ccc(CN2CCCC2)cc1	53% (active)	1%	2	101% (active)	inactive	inactive	inactive	inactive
CN(C)S(=O)(=O)c1cc(-c2ccc3nccc(-c4cccc(S(N)(=O)=O)c4)c3c2)cnc1N	98% (active)	35%	-2	100% (active)	inactive	inactive	inactive	inactive
C[C@H](Cc1ccc(OCCCCCOc2ccc(C[C@@H](C)NC[C@H](O)c3cccc(Cl)c3)cc2)cc1)NC[C@H](O)c1cccc(Cl)c1	101% (active)	99% (active)	-1	99% (active)	inactive	inactive	inactive	inactive
Oc1ccc(CCNc2nc(NCCOc3cccc4ccccc34)nc(N3CCNCC3)n2)cc1	8%	21%	1	96% (active)	inactive	inactive	inactive	inactive
COc1cc(CS(C)(=O)=O)ccc1Nc1nccc(-c2c(-c3cccc(NC(=O)c4c(F)cccc4F)c3)nn3ccccc23)n1	71% (active)	46%	3	92% (active)	inactive	inactive	inactive	inactive
CCCCCCCCCCNCC(O)c1ccc(O)c(C(=O)OC)c1 (stereo not drawn)	97% (active)	3%	-7	97% (active)	inactive	inactive	inactive	inactive
Nc1ncc(-c2ccc(NC(=O)Nc3cc(C(F)(F)F)ccc3F)cc2)c(N)n1	21%	96% (active)	-5	99% (active)	inactive	inactive	inactive	inactive
Cc1cnc(NCCc2ccc(F)cc2)nc1NCCC(=O)Nc1ccccc1	17%	3%	6	89% (active)	inactive	inactive	inactive	inactive
CN(C)c1nc2cc(-n3cnc4cc(-c5ccc(Cl)cc5)sc4c3=O)ccc2n1CCCN1CCCC1	73% (active)	99% (active)	2	97% (active)	inactive	inactive	inactive	inactive
C=C[C@]1(C)C[C@@H](OC(=O)NC(=O)C2CCN(C(=O)CSc3ccccc3)CC2)[C@]2(C)[C@H](C)CC[C@]3(CCC(=O)[C@H]32)[C@@H](C)[C@@H]1O	74% (active)	-3%	1	93% (active)	inactive	inactive	inactive	inactive
N#CCCN1CCN(Cc2cccc(-c3ccc(-c4nc5ccccc5[nH]4)s3)c2)CC1	8%	48%	-4	96% (active)	inactive	inactive	inactive	inactive
c1cc(OCCN2CCCC2)ccc1CNC1CCN(CC2CCCCC2)CC1	54% (active)	15%	5	101% (active)	inactive	inactive	inactive	inactive
CCOC(=O)c1ccc(-c2cnoc2-c2cc(CC)c(OC)cc2O)o1	97% (active)	12%	1	101% (active)	inactive	inactive	inactive	inactive
CC(=O)Nc1ncc(C(=O)Nc2cccc(-c3ccc(-c4nc5ccc(F)cc5[nH]4)cc3)c2)s1	78% (active)	18%	4	94% (active)	inactive	inactive	inactive	inactive
COc1ccc(S(=O)(=O)NCCCC2CCN(CCCCCNC(=O)C=Cc3ccc(Cl)c(Cl)c3)CC2)cc1	12%	24%	0	85% (active)	inactive	inactive	inactive	inactive

SMILES	growth inhibition [1]	inhibition [2]	inhibition [3] [%]	growth inhibition [4]	outcome [5]	outcome [6]	outcome [7]	outcome [8]
O=C(/C=C/c1ccc(Cl)c(Cl)c1)NCCCCCN1CCCN(C(=O)Nc2ccc(OC(F)F)cc2)CC1	-4%	39%	3	99% (active)	inactive	inactive	inactive	inactive
CCN1CCN(CC(O)CNC(=O)Nc2ccc(Cl)cc2)CC1 (stereo not drawn)	99% (active)	29%	3	100% (active)	inactive	inactive	inactive	inactive
CN(C)CCCNc1ncnc2c1[nH]c1ccc(Cl)cc12	3%	2%	2	99% (active)	inactive	inactive	inactive	inactive
NC(=O)c1cccc(Nc2nccc(Nc3ccc(Oc4cccc(Cl)c4)c(Cl)c3)n2)c1	12%	-3%	1	93% (active)	inactive	inactive	inactive	inactive
CC1(C)N=C(N)N=C(N)N1OCCCOc1cccc(Cl)c1	95% (active)	65% (active)	-4	95% (active)	inactive	inactive	inactive	inactive
CSc1ccc(NC(=O)Nc2cc(C)nc3ccccc23)cc1	23%	7%	1	100% (active)	inactive	inactive	inactive	inactive
CC1(C)CCCN(C(=O)c2cccc(-n3nc(-c4ccc(Cl)cc4)cc3N)c2)C1	98% (active)	13%	-2	101% (active)	inactive	inactive	inactive	inactive
C[C@H](NC(=O)c1c(CN2CCC(N3CCCCC3)CC2)c(-c2ccccc2)nc2cc(O)ccc12)C1CCCCC1	72% (active)	77% (active)	0	99% (active)	inactive	inactive	inactive	inactive
O=C(Nc1cccc(CN2CCCN(Cc3ncc[nH]3)CC2)c1)c1ccc(-c2ccccc2)cc1	56% (active)	23%	-5	101% (active)	inactive	inactive	inactive	inactive
O=C(NCCCN1CCN(c2cccc(Cl)c2)CC1)c1ccc(-c2nc3cc(Cl)c(Cl)cc3[nH]2)c(F)c1	72% (active)	3%	2	101% (active)	inactive	inactive	inactive	inactive
Cc1cccc2[nH]c(-c3cccc(-c4cccc(CN5CCC(CO)CC5)c4)c3)nc12	90% (active)	4%	-6	101% (active)	inactive	inactive	inactive	inactive
Cc1ccc(NC(=O)Nc2ccc(Cl)c(C(F)(F)F)c2)cc1-c1ccc(C(=O)NCCN2CCOCC2)cc1	31%	52% (active)	0	98% (active)	inactive	inactive	inactive	inactive
CN(C)CCNc1ncnc2c1[nH]c1ccc(Cl)cc12	8%	7%	4	100% (active)	inactive	inactive	inactive	inactive
CCN(CC)CCCN(C(=O)c1cc2c(C)nn(-c3ccccc3)c2s1)c1nc(-c2ccc(OC)cc2)cs1	32%	12%	-7	89% (active)	inactive	inactive	inactive	inactive
COc1ccc(OCCCCON2C(N)=NC(N)=NC2(C)C)cc1	95% (active)	54% (active)	4	92% (active)	inactive	inactive	inactive	inactive
Cc1cccc2[nH]c(-c3cccc(-c4cccc(CNCCN5CCNCC5)c4)c3)nc12	0%	11%	1	90% (active)	inactive	inactive	inactive	inactive
Cc1[nH]n(-c2cccc(C(F)(F)F)c2)c(=O)c1-c1ccc(Cl)cc1	25%	7%	-4	98% (active)	inactive	inactive	inactive	inactive
CCN(CC)CCCN1CCN(C(=O)c2cccc(-c3noc(C(F)(F)F)n3)c2)CC1	74% (active)	-10%	7	91% (active)	inactive	inactive	inactive	inactive
